Measured values: PubChem BioAssay (NCATS)
Results filed as inconclusive are left out. The source made the active and inactive calls. Calls come from the whole dose curve; as a rule, active = well fitted cell-killing curve with a large enough effect; inconclusive = small, poorly fitted or top-dose-only effect; inactive = no such curve, though single readings can be large or run the other way.

assay: qHTS of pediatric cancer cell lines to identify multiple opportunities for drug repurposing: Primary screen for A673 cells (AID 1347092); conditions: A673 Ewing sarcoma viability, CellTiter-Glo ATP luminescence, 48 h; series mostly up to 46 µM; activity change, negative = cytotoxic: at the top concentration; note: nearly all actives have a fitted effect of over 45% in size
Summary of the method: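 Cells are plated, rested 5 h, dosed by pintool, incubated 48 h, then lysed with CellTiter-Glo and read by luminescence. DMSO is the neutral control; bortezomib at 2.3 uM final is the positive control.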
% is set by controls: 0 for no effect and ±100 for the full control effect.

Question: Which “activity change, negative = cytotoxic” value does the source give for `O=C(CN1CCN(Cc2ccc3c(c2)OCO3)CC1)N1c2ccccc2Sc2ccccc21` here?
Answer: 8.79% (inactive)

Question: With `NS(=O)(=O)Cc1noc2ccccc12` as the compound, how does the “activity change, negative = cytotoxic” value read?
Answer: 9.53% (inactive)

Question: Which “activity change, negative = cytotoxic” value does the source give for `OC[C@H]1O[C@@H](Oc2ccc(O)cc2)[C@H](O)[C@@H](O)[C@@H]1O` here?
Answer: -6.68% (inactive)

Question: Which “activity change, negative = cytotoxic” value does the source give for `NCc1ccccc1Sc1ccccc1CO` here?
Answer: 3.97% (inactive)

Question: Which “activity change, negative = cytotoxic” value does the source give for `CCC1NC(=O)c2cc(S(N)(=O)=O)c(Cl)cc2N1` (stereo unspecified) here?
Answer: 2.17% (inactive)

Question: For `CC(=O)NO`, which “activity change, negative = cytotoxic” value is on record?
Answer: -3.9% (inactive)

Question: For `O=C(Nc1ccc([N+](=O)[O-])cc1)Nc1ccc([N+](=O)[O-])cc1`, which “activity change, negative = cytotoxic” value is on record?
Answer: 1.01% (inactive)

Question: Which “activity change, negative = cytotoxic” value does the source give for `C#C[C@]1(O)CC[C@H]2[C@@H]3CCC4=CC(=O)CC[C@@H]4[C@H]3CC[C@@]21CC` here?
Answer: -3.78% (inactive)

Question: With `Cc1ncc(CO)c(C=O)c1O` as the compound, how does the “activity change, negative = cytotoxic” value read?
Answer: -3.85% (inactive)

Question: Which “activity change, negative = cytotoxic” value does the source give for `COc1cc(C(=O)NCc2ccc(OCCN(C)C)cc2)cc(OC)c1OC` here?
Answer: -22.6% (inactive)

Question: For `Nc1ccc(S(=O)(=O)NCc2ccccc2)cc1`, which “activity change, negative = cytotoxic” value is on record?
Answer: -11.8% (inactive)

Question: Which “activity change, negative = cytotoxic” value does the source give for `CCCCCCCCCCCCSCCOCCO` here?
Answer: -9.23% (inactive)

Question: Which “activity change, negative = cytotoxic” value does the source give for `O=C(O)CCNC(=O)c1ccccc1` here?
Answer: -7.96% (inactive)

Question: With `OCc1ccccn1` as the compound, how does the “activity change, negative = cytotoxic” value read?
Answer: 2.01% (inactive)

Question: With `NS(=O)(=O)c1ccc(Cl)c(S(N)(=O)=O)c1` as the compound, how does the “activity change, negative = cytotoxic” value read?
Answer: -3.18% (inactive)

Question: For `CCCN(CCC)S(=O)(=O)c1ccc(C(=O)O)cc1`, which “activity change, negative = cytotoxic” value is on record?
Answer: 7.67% (inactive)

Question: For `CC1CCc2c(N3CCC(O)CC3)c(F)cc3c(=O)c(C(=O)O)cn1c23` (stereo unspecified), which “activity change, negative = cytotoxic” value is on record?
Answer: 3.24% (inactive)

Question: For `CC(=O)NCCCCCC(=O)O`, which “activity change, negative = cytotoxic” value is on record?
Answer: -13.3% (inactive)

Question: For `COc1ccc2c(c1)c1c3n2CCN(C)C3=NCC1`, which “activity change, negative = cytotoxic” value is on record?
Answer: 10.9% (inactive)

Question: For `CCN(CC)CCOc1ccccc1C(=O)CCc1ccccc1`, which “activity change, negative = cytotoxic” value is on record?
Answer: -5.71% (inactive)

Question: Which activity change, negative = cytotoxic does the source give for `CCN[C@@H]1C[C@H](N)[C@@H](OC2OC(CN)=CCC2N)[C@H](O)[C@H]1O[C@H]1OC[C@](C)(O)[C@H](NC)[C@H]1O` (stereo partly specified) here?
Answer: -2.55% [at 0.597 µM] (inactive)

Question: For `CN(C)CCOC(=O)C(c1ccccc1)C1(O)CCCC1` (stereo unspecified), which “activity change, negative = cytotoxic” value is on record?
Answer: -15.5% (inactive)

Question: For `O=C(O)P(=O)(O)O`, which “activity change, negative = cytotoxic” value is on record?
Answer: 3.68% (inactive)

Question: Which “activity change, negative = cytotoxic” value does the source give for `CC1(COc2ccc(CC3SC(=O)NC3=O)cc2)CCCCC1` (stereo unspecified) here?
Answer: -0.49% (inactive)

Question: For `COc1cc(NS(=O)(=O)c2ccc(N)cc2)ncn1`, which “activity change, negative = cytotoxic” value is on record?
Answer: 2.55% (inactive)

Question: For `Cc1ccc(S(=O)(=O)NC(=O)NC2CCCC2)cc1`, which “activity change, negative = cytotoxic” value is on record?
Answer: 1.72% (inactive)

Question: With `O=[N+]([O-])c1cccc(S(=O)(=O)NCCNS(=O)(=O)c2cccc([N+](=O)[O-])c2)c1` as the compound, how does the “activity change, negative = cytotoxic” value read?
Answer: 4.24% (inactive)

Question: Which “activity change, negative = cytotoxic” value does the source give for `c1ccc(-c2nc[nH]c2-c2ccccc2)cc1` here?
Answer: -3.29% (inactive)

Question: Which “activity change, negative = cytotoxic” value does the source give for `CCc1ccc(C(=O)C(C)CN2CCCCC2)cc1` (stereo unspecified) here?
Answer: -12.1% (inactive)

Question: With `C=C[C@@]1(C)CC(=O)[C@]2(O)[C@@]3(C)[C@@H](O)CCC(C)(C)[C@@H]3[C@H](O)[C@H](OC(C)=O)[C@@]2(C)O1` as the compound, how does the “activity change, negative = cytotoxic” value read?
Answer: 9.57% (inactive)

Question: For `CN1CCN(C2=Nc3ccccc3Sc3ccc(Cl)cc32)CC1`, which “activity change, negative = cytotoxic” value is on record?
Answer: -11% (inactive)

Question: For `CCN(CC)CCNC(=O)COc1ccc(OC)cc1`, which “activity change, negative = cytotoxic” value is on record?
Answer: -10.3% (inactive)

Question: For `CCCCCCCCCCCCCC(=O)OC(C)C`, which “activity change, negative = cytotoxic” value is on record?
Answer: 13% (inactive)

Question: Which “activity change, negative = cytotoxic” value does the source give for `Cc1nc(-c2ccc(Cl)cc2)oc1COC(C)(C)C(=O)O` here?
Answer: 8.02% (inactive)

Question: Which “activity change, negative = cytotoxic” value does the source give for `O=C(O)CCc1nc2ccccc2[nH]1` here?
Answer: -10.2% (inactive)

Question: Which “activity change, negative = cytotoxic” value does the source give for `CCOc1ccc(NC(C)=O)cc1` here?
Answer: -13.7% (inactive)
